Measurements taken from PubChem BioAssay AID504832 (National Center for Advancing Translational Sciences (NCATS), 2011).
The campaign covered roughly 310,000 compounds. About 18,000 (5.8%) were called active. Another 22% or so got no clear call; they are omitted. The call rests on the fitted dose curve; in most records, active means well fitted inhibition curve with a large enough effect; inconclusive means small, poorly fitted or top-dose-only effect, or another doubt; inactive means no such curve, though single readings can be large or run the other way. The list comes from a sample in which actives are over-represented; it also holds similar structures and randomly drawn compounds. Where a call stands in place of a potency, no number is given.

Experiment: Primary qHTS for delayed death inhibitors of the malarial parasite plastid, 48 hour incubation
Conditions: P. falciparum luciferase growth in erythrocytes; series mostly up to 28.7 µM
Summary of the method: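 Growth was read as firefly luciferase luminescence after a 48 h, 37 C, 5% CO2 exposure of compounds to reporter-bearing P. falciparum cultures (0.1% parasitemia, 2% hematocrit final) in Albumax-supplemented RPMI 1640.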
Potency means the concentration at half of the fitted maximal effect.

| Structure (SMILES) | Potency |
| --- | --- |
| CCCN1CCn2c3c(c4cc(Br)ccc42)CCCC31 (stereo unspecified) | 8.28 µM (active) |
| O=C(NCCc1ccccc1Cl)C1CCC(=O)N(CCCc2ccccc2)C1 (stereo unspecified) | inactive |
| O=C(CSc1nnc2c(n1)[nH]c1ccccc12)NC1CCCCC1 | inactive |
| CC(OC(=O)c1ccc(S(=O)(=O)N2CCOCC2)cc1)c1ccccc1 (stereo unspecified) | inactive |
| COc1ccccc1CN(C)C(=O)c1cc2ccccc2o1 | inactive |
| Cn1nnnc1SCc1cc(=O)[nH]c2ccccc12 | inactive |
| CCCCCCCNC(=O)C1(CC2CC(c3cccc(Br)c3)=NO2)CCN(C(=O)c2cc(OCC)c(OCC)c(OCC)c2)CC1 (stereo unspecified) | 0.657 µM (active) |
| CC(CC(=O)N1CCN(S(=O)(=O)c2ccccc2)CC1)n1cncn1 (stereo unspecified) | inactive |
| O=C(NCC(c1cccs1)N1CCOCC1)c1cc(Cl)ccc1[N+](=O)[O-] (stereo unspecified) | inactive |
| CCc1ccc(C(CNc2nc(C(F)(F)F)nc3ccccc23)N(C)C)cc1 (stereo unspecified) | 11.7 µM (active) |
| CCOc1ccc(S(=O)(=O)NCCC(=O)NCC2CCCO2)cc1 (stereo unspecified) | inactive |
| O=C1CC(c2ccccc2)C(=O)N1c1cccc(O)c1 (stereo unspecified) | inactive |
| O=C(O)Cc1ccc(NC(=O)Nc2cccc3ccccc23)cc1 | inactive |
| O=C1CC2(CCN(C(=O)COc3ccc(F)cc3)CC2)Oc2ccccc21 | inactive |
| CC(C)(CNCC(O)c1ccccc1)N1CCOCC1 (stereo unspecified) | inactive |
| Cc1[nH]c2ccccc2c1C(=O)COC(=O)C(C)C | inactive |
| COc1ccc(S(=O)(=O)N2CCC(C(=O)N3CCOCC3)CC2)cc1OC | inactive |
| COc1cccc(CNC(=O)COc2cc(O)c3c(c2)OC(C)(C)CC3=O)c1 | inactive |
| O=C(NNC(=O)c1cccnc1)Nc1ccccc1 | inactive |
| CCc1nn(CCCC(=O)NCc2ccc(C)cc2)c(=O)c2cc3occc3n12 | inactive |
| CCC(CC)C(=O)Nc1c2c(nn1-c1ccc(C)cc1)CS(=O)(=O)C2 | inactive |
| CCCCN1C(=O)C(C)=C(C)C1OCCc1ccc(OC)c(OC)c1 (stereo unspecified) | inactive |
| CCOc1ccc(NC(=O)c2cc(C)nc3ccccc23)cc1 | inactive |
| COc1ccccc1C(=O)NC(=O)COC(=O)C1CC1 | inactive |
| CCC(C)N1CC(=O)N2Cc3[nH]c4ccccc4c3C[C@H]2C1=O (stereo partly specified) | inactive |
| Cc1cnc(C(=O)Oc2cccc(Cl)c2Cl)cn1 | inactive |

| Structure (SMILES) | Potency |
| --- | --- |
| COc1ccc(/C(C)=N\NC(=O)c2ccc(-c3ccccc3)cc2)c(F)c1 | inactive |
| COc1ccc(-n2c(-c3ccccc3)nc3ccccc3c2=O)cc1 | inactive |
| C/C(=N\NC(=S)NC(C)C)c1ccc(C(C)(C)C)cc1 | inactive |
| Cc1nc(Cl)c2oc3ccccc3c2n1 | inactive |
| COc1ccccc1-c1nc(SC)n[nH]1 | inactive |
| CCN1CCN(c2nc(Nc3cccc(F)c3)nc(N)c2[N+](=O)[O-])CC1 | 13.1 µM (active) |
| CN1CCN(C(=O)c2ccccc2NC(=O)COc2ccccc2Cl)CC1 | inactive |
| CC1CCCN(C(=O)CN2C(=O)c3ccccc3S2(=O)=O)C1 (stereo unspecified) | inactive |
| COc1ccc(C(=O)NC(=S)N2CCCCC2c2cccnc2)cc1OC (stereo unspecified) | inactive |
| COc1ccc(C(CNC(=O)c2ccc(S(=O)(=O)Nc3ccccc3F)cc2)N(C)C)cc1 (stereo unspecified) | inactive |
| OCC[C@H]1C[C@H](O)[C@@H](O)[C@]2(CCc3ccccc3O2)O1 | inactive |
| Nc1nc(SCC(=O)Nc2ccc(Cl)cc2C(F)(F)F)n[nH]1 | inactive |
| COc1ccccc1CN(C)c1nnnn1-c1ccccc1 | inactive |
| COc1cccc(NC(=O)C(=O)c2cn(CC(=O)N3CCOCC3)c3ccccc23)c1 | inactive |
| Cc1cc(NC(=O)C(C)SCC(=O)Nc2ccccc2N2CCCCC2)no1 (stereo unspecified) | 8.28 µM (active) |
| CCc1ccccc1NC(=O)c1ccc2snnc2c1 | inactive |
| COc1ccccc1CNC(=O)Cn1cc2c(n1)CCCC2 | inactive |
| CCC(=O)Nc1nc(C)c(C(=O)Nc2cccc(Cl)c2)s1 | inactive |
| CCOC(=O)C1=C(N)N(c2ccc(C)cc2)C2=C(C(=O)CCC2)C1c1cccs1 (stereo unspecified) | 9.28 µM (active) |
| O=C(CC1CCCCC1)Nc1c2c(nn1-c1ccc(F)cc1)CS(=O)(=O)C2 | inactive |
| CSc1ccccc1NC(=O)c1cnc2sc(C)cn2c1=O | inactive |
| Cc1c2cn[nH]c(=O)c2c(C)n1Cc1ccc(F)cc1 | 11.7 µM (active) |
| Cc1sc2ncn(CC(=O)NCCCC(=O)N3CCN(c4ccccc4F)CC3)c(=O)c2c1C | inactive |
| CCN(CC)S(=O)(=O)c1ccc2[nH]c(=O)cc(C(=O)N(C)C3CCS(=O)(=O)C3)c2c1 (stereo unspecified) | inactive |
| Cc1ccc(N(C(=O)CNC(=O)c2ccco2)C(C(=O)NC2CCCC2)c2ccncc2)cc1 (stereo unspecified) | inactive |
| Cc1ccc(C(=O)Nc2nnc(C3=COCCO3)o2)cc1C | inactive |

| Structure (SMILES) | Potency |
| --- | --- |
| CSc1ccccc1NC(=O)c1ccc2c(c1)CCN2S(C)(=O)=O | inactive |
| COc1cc(C(c2c(NC(=O)c3ccco3)sc(C)c2C)N2CCOCC2)cc(OC)c1OC (stereo unspecified) | 10.4 µM (active) |
| CN(C)c1cc[n+](Cc2ccccc2)cc1 | 0.928 µM (active) |
| CCC(C)n1c(-c2cc(OC)c(OC)c(OC)c2)nc2nc3ccccc3nc21 (stereo unspecified) | 13.1 µM (active) |
| Cc1cnc(C)c(N2CCN(C(=O)C3CCC(=O)N(CCc4cccc(F)c4)C3)CC2)n1 (stereo unspecified) | inactive |
| COc1cc(OC)cc(C(=O)NNC(=O)CCOc2ccccc2OC)c1 | inactive |
| COc1ccc(N2CCC(CNC(=S)Nc3c(C)cccc3C)C2)cc1 (stereo unspecified) | 11.7 µM (active) |
| CCN(CC)CCCNC(=S)N(CCO)Cc1cc2cc3c(cc2[nH]c1=O)OCO3 | inactive |
| COc1cccc(N2CC(C(=O)NCc3n[nH]c(=O)c4ccccc34)CC2=O)c1 (stereo unspecified) | inactive |
| CC(=O)c1c(C)[nH]c(C(=O)CN2C(=O)NC(C)(C)C2=O)c1C | inactive |
| O=C1CCCC2=C1C(c1ccccc1)n1c(s/c(=C/c3cccc(F)c3)c1=O)=N2 (stereo unspecified) | inactive |
| O=C(/C=C/c1ccco1)NC(=S)N1CCCCC1 | inactive |
| COc1ccc(-c2nn(-c3ccccc3)cc2/C=N/Nc2ccccn2)cc1OC | 4.65 µM (active) |
| CCN(CC)c1ccc(/C=N/NC(=O)CNC(=O)c2cccnc2)cc1 | inactive |
| Cc1cc(-c2csc(N)n2)c(C)n1-c1ccccc1 | 14.7 µM (active) |
| O=C(c1ccccc1)c1ccc(C(=O)N2CCN(c3ccccc3)CC2)cc1 | inactive |
| COc1ccc(OC)c(S(=O)(=O)n2c([N+](=O)[O-])cnc2C)c1 | inactive |
| Cc1ccc(S(=O)(=O)N(C)c2ccc(OCC(=O)OCC(=O)N(CC#N)c3ccccc3)cc2)cc1 | inactive |
| COc1ccc2oc(C(=O)NCc3ccco3)c(C)c2c1 | inactive |
| Cc1nn(C)c(Cl)c1CN1CCC(Oc2ccc(C(=O)N3CCCC3)cc2)CC1 | inactive |
| Cc1ccc(-n2[nH]c(C)c(/C=N/N3C(=O)c4cccc5cccc(c45)C3=O)c2=O)cc1 | inactive |
| COc1ccc(Sc2nc(-c3ccccc3)ncc2OC)cc1 | inactive |
| COC(=O)C1=C(C)N(C)C(=S)NC1c1ccccc1 (stereo unspecified) | inactive |
| O=C(CCCN1C(=O)/C(=C\c2ccccc2)SC1=S)Nc1ccccc1O | inactive |
| O=[N+]([O-])c1ccc2c(c1)Nc1nc3ccccc3nc1N2 | inactive |
| Cc1ccc(C(=O)NNC(=O)C(C)Oc2ccc3ccccc3c2)o1 (stereo unspecified) | inactive |

| Structure (SMILES) | Potency |
| --- | --- |
| CCOc1ccc2[nH]c(C(=O)N/N=C/c3cccc(OC)c3OC)cc2c1 | inactive |
| CCn1c(CC(=O)Nc2ccccc2C)nnc1SCC(=O)NC1=NCCS1 | inactive |
| CCCSc1nc(NCc2ccco2)c2c3c(sc2n1)COC(C)(CC)C3 (stereo unspecified) | 9.28 µM (active) |
| Cc1nnc(N/N=C/C2CC=CCC2)[nH]c1=O (stereo unspecified) | inactive |
| CCCCn1c(-c2cccc(C)c2)nc2cc3[nH]c(=O)c(C(C)C)nc3cc21 | 9.28 µM (active) |
| CCOC(=O)c1sc(N)c(C#N)c1COC(=O)C1=COCCO1 | inactive |
| O=C1c2ccccc2C(=O)C1c1ccccc1F | inactive |
| CC(C)NS(=O)(=O)c1ccc(OCC(=O)NC2CCCCCC2)cc1 | inactive |
| Cc1onc(-c2ccccc2)c1C(=O)N=C(N)c1ccc(Cl)cc1 | inactive |
| COc1ccc(C(=O)NC(C)Cn2nc(C)cc2C)cc1OC1CCN(C(C)=O)CC1 (stereo unspecified) | inactive |
| Cc1ccc(N(C(=O)c2sc(C)nc2C)C(C(=O)NC(C)(C)C)c2ccncc2)cc1 (stereo unspecified) | inactive |
| CC1CCCCC12NC(=O)N(CC(=O)Nc1ccc(S(=O)(=O)Nc3ncccn3)cc1)C2=O (stereo unspecified) | inactive |
| COc1ccc(C2=NO[C@@H]3C(=O)N(Cc4ccccc4)C(=O)[C@H]23)cc1OC | inactive |
| CCc1ccc(Nc2n[n+](-c3ccccc3)c(-c3cccc(Cl)c3Cl)s2)cc1 | 4.15 µM (active) |
| COc1cc(NC(=O)c2ccccc2)c(OC)cc1NC(=O)Cc1ccccc1 | inactive |
| Nc1nonc1-n1nnc(C(=O)N/N=C/C2CCCCC2)c1-c1ccccc1 | inactive |
| Cc1ccc(N(CC(=O)NCC2CCCO2)C(=O)CNS(=O)(=O)c2ccc(Cl)cc2)cc1 (stereo unspecified) | inactive |
| C=CCn1c(SCc2ccccc2)nc2c1c(=O)[nH]c(=O)n2C | inactive |
| Cc1[nH]c2ccccc2c1CCN(Cc1cccs1)C(=S)NC(C)(C)C | inactive |
| COc1ccc(C(=O)Nc2ccc3nc(N4CCCCC4)cc(C)c3c2)cc1OC | 3.7 µM (active) |
| C=CCOc1ccccc1NC(=O)CN1C(=O)CNC1=O | inactive |
| Cc1cccc(N(C(=O)c2sc(C)nc2C)C(C(=O)NCC2CCCO2)c2ccccc2)c1 (stereo unspecified) | inactive |
| CN(C)C(=O)Oc1ccc2c(c1)O/C(=C\c1ccccc1)C2=O | inactive |
